Measured values published in PubChem BioAssay (Tox21).
Values joined by “and” are separate entries in the source; they are usually repeats but may differ in a detail not shown here. Equal entries are not always repeated. Inconclusive results are not listed. Active and inactive are the calls of the source. Unless noted, calls come from the whole dose curve; as a rule, active = well fitted curve in the direction sought with a large enough effect in the repeat runs; inconclusive = weak or mixed curves; inactive = no such curve, though single readings can be large; an effect the other way counts as inactive or inconclusive.

Columns and labels:
[1] = qHTS assay for identifying genotoxic compounds that show differential cytotoxicity against isogenic chicken DT40 cell lines with known DNA damage response pathways - wild type cell line (AID 743012); note: potency is the fitted concentration of half-maximal effect; nearly all actives have a fitted effect of over 60% in size
How it was run: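 Wild type DT40, 300 cells/well, ~0.5 h settle at 37 C/5% CO2; compounds in DMSO added by pintool; 40 h at 37 C/5% CO2; CellTiter-Glo, 30 min RT; luminescence.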

[2] = qHTS assay to identify small molecule antagonists of the androgen receptor (AR) signaling pathway - cell viability counter screen (AID 743033; note: nearly all actives have a fitted effect of over 45% in size; note: potency is the fitted concentration of half-maximal effect)
[3] = qHTS assay to identify small molecule antagonists of the androgen receptor (AR) signaling pathway using the MDA cell line - cell viability counter screen (AID 743041; note: % is set by controls: 0 for no effect and ±100 for the full control effect; nearly all actives have a fitted effect of over 45% in size)
How it was run: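 MDA-kb2 AR-luc cells (MMTV-luciferase, AR/GR responsive) treated with compounds plus R1881 agonist for 16 h at 37C. CellTiter-Fluor added at 15.5 h; fluorescence read after 30 min in the same wells.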

[4] = biological target: Androgen receptor (Homo sapiens) (UniProt P10275); assay: qHTS assay to identify small molecule antagonists of the androgen receptor (AR) signaling pathway using the MDA cell line (AID 743042; note: nearly all actives have a fitted effect of over 55% in size; note: potency is the fitted concentration of half-maximal effect)
Chain of Androgen receptor (Homo sapiens) (P10275 whole entry, looked up): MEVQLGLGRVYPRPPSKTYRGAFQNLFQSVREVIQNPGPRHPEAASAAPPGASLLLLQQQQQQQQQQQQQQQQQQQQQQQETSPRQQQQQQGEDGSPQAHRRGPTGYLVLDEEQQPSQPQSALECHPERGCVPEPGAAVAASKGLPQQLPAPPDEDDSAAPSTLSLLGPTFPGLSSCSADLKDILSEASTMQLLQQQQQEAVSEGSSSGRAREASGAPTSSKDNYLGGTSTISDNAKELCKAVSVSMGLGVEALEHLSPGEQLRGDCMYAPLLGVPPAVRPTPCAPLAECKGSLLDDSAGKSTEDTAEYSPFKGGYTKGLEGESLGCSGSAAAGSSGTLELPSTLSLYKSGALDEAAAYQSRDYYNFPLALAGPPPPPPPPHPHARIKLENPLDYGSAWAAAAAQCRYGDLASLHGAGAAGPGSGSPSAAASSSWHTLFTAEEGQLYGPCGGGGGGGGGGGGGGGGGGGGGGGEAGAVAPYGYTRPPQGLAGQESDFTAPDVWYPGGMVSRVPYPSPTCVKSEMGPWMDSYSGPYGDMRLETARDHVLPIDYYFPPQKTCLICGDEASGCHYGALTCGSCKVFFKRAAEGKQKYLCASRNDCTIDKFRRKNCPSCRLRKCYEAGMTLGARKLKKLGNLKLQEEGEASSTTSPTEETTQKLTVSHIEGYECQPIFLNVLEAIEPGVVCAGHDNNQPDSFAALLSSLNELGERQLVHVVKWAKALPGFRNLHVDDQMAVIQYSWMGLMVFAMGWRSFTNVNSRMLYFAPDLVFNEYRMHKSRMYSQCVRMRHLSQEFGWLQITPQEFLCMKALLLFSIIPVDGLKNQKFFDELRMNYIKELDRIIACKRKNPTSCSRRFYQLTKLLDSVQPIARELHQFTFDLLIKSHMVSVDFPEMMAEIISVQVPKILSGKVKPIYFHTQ
How it was run: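 MDA-kb2 breast carcinoma cells carrying MMTV-luciferase (AR/GR responsive) were co-treated with compounds and the agonist R1881 for 16 h at 37C. Inhibition read as ONE-Glo luminescence; CellTiter-Fluor fluorescence measured in parallel for cytotoxicity.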

[5] = system: thyroid hormone receptor (rat, GH3 cells); assay: qHTS assay to identify small molecule agonists of the thyroid receptor (TR) signaling pathway (AID 743066; calls by dose curve; note: potency is the fitted concentration of half-maximal effect; for activation: % is set by controls: 0 for no effect and ±100 for the full control effect)
[6] = biological target: Estrogen receptor (Homo sapiens) (UniProt P03372); assay: qHTS assay to identify small molecule antagonists of the estrogen receptor alpha (ER-alpha) signaling pathway (AID 743069; active = well fitted curve in the direction sought with a large enough effect in the signal ratio in the repeat runs, not every such curve was filed as active; the % refers to the signal ratio; note: % is set by controls: 0 for no effect and ±100 for the full control effect)
Chain of Estrogen receptor (Homo sapiens) (P03372 whole entry, looked up): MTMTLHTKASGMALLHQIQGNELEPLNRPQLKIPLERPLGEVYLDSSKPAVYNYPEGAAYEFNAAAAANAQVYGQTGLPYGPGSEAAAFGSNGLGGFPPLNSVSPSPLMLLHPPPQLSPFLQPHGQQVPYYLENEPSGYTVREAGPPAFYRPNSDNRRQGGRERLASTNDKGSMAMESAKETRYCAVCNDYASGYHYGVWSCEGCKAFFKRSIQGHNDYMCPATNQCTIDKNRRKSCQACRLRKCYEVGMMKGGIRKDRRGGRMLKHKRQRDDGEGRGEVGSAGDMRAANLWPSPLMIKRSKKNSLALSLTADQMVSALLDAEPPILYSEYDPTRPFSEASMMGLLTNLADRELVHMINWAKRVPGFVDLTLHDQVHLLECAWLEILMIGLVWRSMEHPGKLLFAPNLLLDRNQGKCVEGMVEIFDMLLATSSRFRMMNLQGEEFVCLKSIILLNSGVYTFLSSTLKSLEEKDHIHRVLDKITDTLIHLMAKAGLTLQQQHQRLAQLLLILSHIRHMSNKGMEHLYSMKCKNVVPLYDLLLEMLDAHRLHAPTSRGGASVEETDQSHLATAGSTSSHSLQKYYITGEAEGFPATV
How it was run: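 HEK293 ER-alpha-UAS-bla GripTite cells, held overnight in 2% charcoal-stripped FBS, 5,000 cells/well, preincubated 4 h, then compound plus 17beta-estradiol for 18 h at 37C. Beta-lactamase read by LiveBLAzer B/G FRET substrate, 2 h at room temperature.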

[7] = qHTS assay to identify small molecule antagonists of the estrogen receptor alpha (ER-alpha) signaling pathway - cell viability counter screen (AID 743074; calls by dose curve;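 note: HEK293 cells carrying ER-alpha-UAS-bla reporter stimulated with 17beta-estradiol; nearly all actives have a fitted effect of over 45% in size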; note: potency is the fitted concentration of half-maximal effect)
[8] = biological target: Estrogen receptor (Homo sapiens) (UniProt P03372); assay: qHTS assay to identify small molecule agonists of the estrogen receptor alpha (ER-alpha) signaling pathway (AID 743075; calls by dose curve; note: % is set by controls: 0 for no effect and ±100 for the full control effect)
[9] = biological target: Estrogen receptor (Homo sapiens) (UniProt P03372); assay: qHTS assay to identify small molecule agonists of the estrogen receptor alpha (ER-alpha) signaling pathway using the BG1 cell line (AID 743079); conditions: BG1Luc4E2 cells, ERE-luciferase agonist, 22 h; activation: at 70.3 µM (top of the series); note: nearly all actives have a fitted effect of over 20% in size; note: potency is the fitted concentration of half-maximal effect; for activation: % is set by controls: 0 for no effect and ±100 for the full control effect
[10] = qHTS assay to identify small molecule antagonists of the estrogen receptor alpha (ER-alpha) signaling pathway using the BG1 cell line (AID 743080; calls by dose curve;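 note: BG1 cells stimulated with 17beta-estradiol alongside compound; % is set by controls: 0 for no effect and ±100 for the full control effect; nearly all actives have a fitted effect of over 25% in size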)
How it was run: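 Luciferase inhibition measured with ONE-Glo after 30 min at RT in BG1Luc4E2 cells given test compounds and 17beta-estradiol for 21.5 h at 37 C; CellTiter-Fluor viability read in the same wells beforehand.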

[11] = qHTS assay to identify small molecule antagonists of the estrogen receptor alpha (ER-alpha) signaling pathway using the BG1 cell line - cell viability counter screen (AID 743081);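 note: compound given together with 17beta-estradiol as the ER stimulus; % is set by controls: 0 for no effect and ±100 for the full control effect; nearly all actives have a fitted effect of over 45% in size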
Aromatase (Homo sapiens) = Aromatase (Homo sapiens) (UniProt P11511); assay: qHTS assay to identify aromatase inhibitors (AID 743083); note: nearly all actives have a fitted effect of over 55% in size; note: potency is the fitted concentration of half-maximal effect
Chain of Aromatase (Homo sapiens) (P11511 whole entry, looked up): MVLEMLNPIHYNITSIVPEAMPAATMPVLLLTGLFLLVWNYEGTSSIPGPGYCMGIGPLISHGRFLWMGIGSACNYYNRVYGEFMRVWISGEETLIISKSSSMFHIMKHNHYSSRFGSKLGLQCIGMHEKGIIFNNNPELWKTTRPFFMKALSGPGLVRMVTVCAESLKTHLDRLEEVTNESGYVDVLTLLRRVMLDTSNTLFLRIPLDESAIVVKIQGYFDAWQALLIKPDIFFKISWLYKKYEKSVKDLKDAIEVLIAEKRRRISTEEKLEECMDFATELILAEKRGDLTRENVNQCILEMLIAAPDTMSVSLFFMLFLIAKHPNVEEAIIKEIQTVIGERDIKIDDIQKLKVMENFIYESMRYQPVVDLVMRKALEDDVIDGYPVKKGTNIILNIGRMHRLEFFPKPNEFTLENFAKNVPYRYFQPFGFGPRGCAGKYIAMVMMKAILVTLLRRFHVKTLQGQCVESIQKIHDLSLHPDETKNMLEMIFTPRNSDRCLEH

[12] = qHTS assay for identifying genotoxic compounds that show differential cytotoxicity against isogenic chicken DT40 cell lines with known DNA damage response pathways - Rev3 mutant cell line (AID 743014); note: nearly all actives have a fitted effect of over 55% in size; note: potency is the fitted concentration of half-maximal effect
[13] = qHTS assay for identifying genotoxic compounds that show differential cytotoxicity against isogenic chicken DT40 cell lines with known DNA damage response pathways - Rad54/Ku70 mutant cell line (AID 743015); note: nearly all actives have a fitted effect of over 60% in size; note: potency is the fitted concentration of half-maximal effect
[14] = qHTS assay to identify small molecule antagonists of the thyroid receptor (TR) signaling pathway - cell viability counter screen (AID 743064); note: % is set by controls: 0 for no effect and ±100 for the full control effect; nearly all actives have a fitted effect of over 50% in size
How it was run: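 GH3.TRE-Luc rat pituitary cells dosed after 4 hr plating, co-stimulated with T3 at 1 nM final, incubated 23.5 h at 37 C. Viability measured in the same wells by CellTiter-Fluor fluorescence after 30 min further at 37 C.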

[15] = qHTS assay to identify small molecule antagonists of the thyroid receptor (TR) signaling pathway (AID 743065); note: nearly all actives have a fitted effect of over 55% in size; note: potency is the fitted concentration of half-maximal effect
How it was run: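 GH3.TRE-Luc rat pituitary cells (two TREs driving luciferase) were dosed with compound, then stimulated with 1 nM T3 (final) for 23.5 h at 37 C. ONE-Glo luminescence was the read-out, with CellTiter-Fluor fluorescence as the cytotoxicity counter-screen.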

Measured: Potency

[O]=[Cr](=[O])([OH])[O][Cr](=[O])(=[O])[OH]
active: [1] 21.1 µM [middle of 4 runs] | [2] 7.83 µM and 21.8 µM | Aromatase (Homo sapiens) 13.3 µM and 2.46 µM and 2.43 µM
inactive: [3] | [4] | [5] | [6] | [7] | [8] | [9] | [10] | [11]

CC(=O)[O-].CC(=O)[O-].O.O.[Zn+2]
inactive: [12] | [13] | [2] | [3] | [14] | [5] | [11] | Aromatase (Homo sapiens)

CCN1CCC2(CC1)COc1cc3c(cc12)N(C(=O)c1ccc(-c2ccc(-c4nnc(C)o4)cc2C)cc1)CC3
inactive: [8]
active: [1] 1.26 µM | [12] 1.42 µM | [13] 1 µM | [2] 6.38 µM | [4] 63.3 µM | [15] 2.52 µM | [7] 50.7 µM | Aromatase (Homo sapiens) 28.3 µM

O=C(O)CCCCCCNC1c2ccccc2CCc2ccccc21
inactive: [12] | [13] | [2] | [3] | [14] | [6] | [8] | [9] | [11]
active: [5] 23.7 µM

c1csc(-c2ccc(-c3cccs3)s2)c1
inactive: [2] | [3] | [15] | [11] | Aromatase (Homo sapiens)
active: [1] 68.6 µM | [5] 61.1 µM | [9] 27.3 µM
